Several values for one entry are separate records, joined by “and”; a condition that tells them apart may be missing. Equal values may be shown once. Results filed as inconclusive are left out. A number with no mark means an inactive call. Activity calls are given as the source filed them. Calls follow the shape of the dose curve; as a rule, active = well fitted cell-killing curve with a large enough effect; inconclusive = small, poorly fitted or top-dose-only effect; inactive = flat fitted curve, though single readings scatter.
Assay: Cellular viability qHTS for adrenocortical cancer (ACC) cell line NCI-H295R (AID 1963990); also: nearly all actives have a fitted effect of over 60% in size;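 as to activity change, negative = viability loss: 0% = DMSO only wells and -100% = full killing with cytotoxic reference compound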
Details: CellTiter-Glo ATP luminescence, 48 h; series mostly up to 46.1 µM; activity change, negative = viability loss: at the top concentration
Procedure, shortened: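 Viability of NCI-H295R after 48 h of treatment (final up to 46 uM) measured through cellular ATP luminescence.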
Potency is read from the fitted curve at half-maximal effect.

| Structure (SMILES) | activity change, negative = viability loss | Potency |
| --- | --- | --- |
| O=C1CC[C@H](N2Cc3c(OCc4ccc(CN5CCOCC5)cc4)cccc3C2=O)C(=O)N1 | -9.45% | – |
| COc1ccc2cc(CCC(C)=O)ccc2c1 | 19.2% | – |
| O=C(Nc1ccc(S(=O)(=O)N2CCOCC2)cc1)c1cc(Cl)ccc1NS(=O)(=O)c1ccc(Cl)s1 | – | 20.6 µM (active) and 25.1 µM (active) |
| COc1ccc(/C=C/C(=O)c2ccc(OC)cc2OC)cc1 | – | 9.2 µM (active) |
| Cc1ccc(NC(=O)c2ccc(CN3CCN(C)CC3)cc2)cc1Nc1nccc(-c2cccnc2)n1 | – | 25.1 µM (active) |
| OCCOc1ccc(/C(=C(/CCCl)c2ccccc2)c2ccccc2)cc1 | – | 25.1 µM (active) |
| CCC(=O)OCC(=O)C1(OC(=O)CC)C(C)CC2C3CCC4=CC(=O)C=CC4(C)C3(F)C(O)CC21C (stereo unspecified) | – | 4.47 µM (active) |
| CC(=O)N1CCC(Nc2cc(C(=O)NC[C@H](O)CN3CCc4ccccc4C3)ncn2)CC1 | -18% | – |
| CCCCN(CCCC)C(C(N)=O)c1ccc(OC)cc1 (stereo unspecified) | -5.63% | – |
| NC(=O)c1ccc2nc(-c3ccc(C4(N)CCC4)cc3)c(-c3ccccc3)n2n1 | – | 6.31 µM (active) |
| c1ccc2occc2c1 | -22.6% [at 92.7 µM] | – |
| C=CCN(/C=C1\C(=O)O[C@@H](COC)[C@]2(C)C1=C(O)C(=O)C1=C2[C@@H](OC(C)=O)C[C@]2(C)C(=O)CC[C@H]12)CC=C | – | 28.2 µM (active) |
| CCN(CC)CCCN(c1ccccc1)C1Cc2ccccc2C1 | – | 25.9 µM (active) |
| CC(C)=CCC1C(=O)N(c2ccccc2)N(c2ccccc2)C1=O | – | 20.6 µM (active) |
| Nc1n[n+]([O-])c2ccccc2[n+]1[O-] | – | 17.8 µM (active) |
| O=C(Cc1ccccc1)Nc1nnc(CCSCCc2nnc(NC(=O)Cc3ccccc3)s2)s1 | 0.107% | – |
| CC(=C(CCOC(=O)C(C)C)SSC(CCOC(=O)C(C)C)=C(C)N(C=O)Cc1cnc(C)nc1N)N(C=O)Cc1cnc(C)nc1N | -16.7% | – |
| CCC(=O)Oc1ccc2c(c1)CC[C@@H]1[C@@H]2CC[C@@]2(C)[C@H]1C[C@@H](OC(=O)CC)[C@@H]2OC(=O)CC | -21.1% | – |
| Nc1nc2ccccc2n1Cc1ccc(F)cc1 | -23.8% | – |
| CCCCCCOc1ccccc1C(N)=O | -22.3% | – |
| C=C[C@@H]1CN2CCC1C[C@H]2[C@H](O)c1ccnc2ccc(OC)cc12 (stereo partly specified) | 1.4% | – |
| COc1ccc(S(=O)(=O)NCc2ccc(C(=O)NCCc3ccc(Cl)cn3)cc2)cc1 | -20.4% | – |
| NNC(=O)CP(=O)(c1ccccc1)c1ccccc1 | – | 16.4 µM (active) |
| NC(=O)n1c(O)c(C(=O)c2cccs2)c2cc(Cl)ccc21 | – | 9.2 µM (active) |
| CCOC(=O)c1c(N)sc2c1CCN(Cc1ccccc1)C2 | -22.2% | – |
| CCCCOc1cc(C(=O)NCCN(CC)CC)c2ccccc2n1 | – | 20.6 µM (active) |

Source: PubChem BioAssay (NCATS)
